# Compound activity: PubChem, National Center for Advancing Translational Sciences (NCATS)
# Hits are enriched below; roughly 4.6% of the tested compounds scored in any of these assays.
# MARV entry inh: inhibitors of Marburg virus binding or cell entry. Marburg virus pseudotyped entry inhibition, cell reporter. Potency, µM (doses to about 37.8 µM), without a hit: top-dose activity change, negative = inhibition, usual class: inhibitors. AID 540276. 300,000 compounds, 1.8% hits; calls by dose curve; tested in HEK293 cells
# HCV inh: blocks hepatitis C virus. AID 651820. 340,000 compounds, 3.4% hits. Potency, µM (highest dose often 41.8 µM), without a hit: at the highest dose activity change, negative = inhibition, hits mostly inhibitors. Huh7.5.1 HCVcc-Cre infection, luciferase reporter, 44 h; active = well fitted inhibition curve with a large enough effect; inconclusive = small, poorly fitted or top-dose-only effect, or another doubt; inactive = no such curve, though single readings can be large or run the other way
#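 Antiviral activity was scored by luciferase reporter output from cells infected with HCVcc-Cre (~0.5 moi) in presence of compound, 44 h infection period, cells seeded 1,000/well 4 h prior.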
# LASV entry inh: Lassa virus entry inhibition; Lassa virus pseudotype entry inhibition, cell reporter; Potency, µM (top dose mostly 37.9 µM), inactives show top-dose activity change, negative = inhibition, hits mostly inhibitors; 300,000 compounds, 1.2% hits; calls by dose curve; tested in HEK293 cells; note: nearly all actives have a fitted effect of over 50% in size
# VACV Venus inh: inhibitors of vaccinia virus (Venus reporter) | Vaccinia virus Venus reporter expression, fluorescence | Potency, µM (series often up to 36.5 µM), for inactives: top-dose activity change, negative = inhibition, most hits filed as inhibitors | 330,000 compounds, 0.46% hits | AID 720580; calls by dose curve; tested in A549 cells; note: nearly all actives have a fitted effect of over 30% in size
# Vaccinia mCherry: vaccinia inhibition (mCherry reporter); 310,000 compounds, 0.63% hits; Vaccinia virus mCherry reporter infection, fluorescence; AID 720579; Potency, µM (series often up to 36.5 µM), for the others: top-dose activity change, negative = inhibition, actives largely listed as inhibitors; calls by dose curve; tested in A549 cells; note: nearly all actives have a fitted effect of over 35% in size
# Starred values were filed as active, the others as inactive; i = inactive; u = inconclusive; x = no result shown; [ ] = another dose, or the depositor's remark. % is set by controls: 0 for no effect and ±100 for the full control effect; potency is the fitted concentration of half-maximal effect.
SMILES,MARV entry inh,HCV inh,LASV entry inh,VACV Venus inh,Vaccinia mCherry
Cc1cc(C(F)(F)F)c(C#N)c(SCC(=O)Nc2nc3ccccc3s2)n1,4.5µM*,u,u,22%,-7%
COc1ccc(/C=N/NC(=O)CCSc2nc3ccccc3s2)cc1,u,3.5µM*,u,x,x
CCOC(=O)[C@]12C[C@@H]3CCN(C(=O)N(C(C)=O)[C@@H]1c1ccccc1)[C@@H]32,-9%[14.2 µM],x,x,x,x
COC(=O)c1cc2sccc2n1Cc1nc(-c2cccc(Br)c2)oc1C,4%[46.1 µM],x,x,-6%,i
COc1ccc(CCNC(=O)c2ccc3c(c2)N(Cc2ccc(F)cc2)CCS3)c(OC)c1,7.9µM*,u,-30%[46.1 µM],-15%,-9%
CCOc1cc(N2CCOCC2)c(OCC)cc1NC(=O)Cc1cccc2ccccc12,u,14µM*,-24%,-28%,-14%
COc1cc2c(cc1OC)CN(C(=O)c1nn(Cc3ccccc3)c(=O)c3ccccc13)CC2,u,10µM*,u,u,u
COC(=O)c1ccccc1NC(=O)N1CCC(N2CCN(Cc3ccc(F)cc3)C(=O)C2=O)CC1,x,x,13%[46.1 µM],4%,12%
O=C(OC1CNC(C#Cc2cc3ncnc(Nc4ccc5c(ccn5Cc5cc(F)ccc5F)c4)c3s2)C1)N1CCOCC1 (stereo unspecified),x,x,4µM*,x,x
COc1ccc(N2CCn3c2nc2c3c(=O)n(CCCc3ccccc3)c(=O)n2C)c(OC)c1,u,14µM*,u,x,x
Cc1ccc(NS(=O)(=O)c2ccc(C(=O)N3CCN(c4ccccn4)CC3)cc2)cc1,-24%,u,-14%,-27%,x
CCCC(=O)N1CC(=O)Nc2ccc(Br)cc2C1c1ccc(F)cc1 (stereo unspecified),11µM*,2%,-5%[46.1 µM],-7%,i
CCCOc1ccc(C2NC(=S)NC(C)=C2C(=O)c2ccccc2)cc1OC (stereo unspecified),15µM*,u,-4%,x,x
COc1ccccc1-c1cc(C(=O)Nc2c(C)nn(Cc3ccc(Cl)cc3)c2C)no1,10µM*,x,u,u,u
CCOc1cc(N2CCOCC2)c(OCC)cc1NC(=O)c1ccc(NC(C)=O)cc1,-16%[46.1 µM],-4%,u,-10%,-12%
CC1=NC=CC2C1=Nc1ccccc12 (stereo unspecified),-1%,x,x,x,x
O=C(CSc1nnc(-c2cc(-c3cccs3)nc3ccccc23)o1)NC1CCCCC1,-13%,4%,-4%,u,x
COc1cc(OC)c2c(C)cc(=O)oc2c1C(CCN1CCOCC1)c1ccc2c(c1)OCO2 (stereo unspecified),x,u,x,-24%,-21%
COc1ccc(N2CCN(C(=O)c3cnc(N4CCOCC4)c4ccccc34)CC2)cc1,x,x,u,-19%,-12%
CCOc1ccc(C2CC(c3cccc(OC)c3OC)n3nnnc3N2)cc1Cl (stereo unspecified),9%,11µM*,-11%,-23%,-27%
COc1ccc(CCNc2nc(-c3sc(C)nc3C)cs2)cc1OC,u,13µM*,u,x,x
C/C(N)=C(/C#N)C(=O)CSc1nnc(COc2ccccc2Cl)o1,1%,-3%,-1%[46.1 µM],u,7.9µM*
CCn1cc(C(=O)NCCc2ccc(Cl)cc2)c(=O)c2cc(S(=O)(=O)N(C)C)ccc21,x,4%,x,x,x
COc1cccc(Cl)c1NC(=O)N1CCN(c2cc(C)nc3ccccc23)CC1,u,10µM*,u,u,-24%
CCn1nc(C(=O)Nc2nc3ccc(C)cc3s2)c2ccccc2c1=O,-5%,32µM*,-23%,-1%,-9%
SMILES,MARV entry inh,HCV inh,LASV entry inh,VACV Venus inh,Vaccinia mCherry
CC12C(=O)N(c3nccs3)C(=O)C1(C)C1CCC2O1 (stereo unspecified),-27%,-29%,-11%,u,u
Cc1cc(Nc2cccc(C(F)(F)F)c2)nc2ccc(NC(=O)c3cccc(Cl)c3)cc12,x,x,-27%[46.1 µM],-22%,-22%
CC(C)[C@H](NS(=O)(=O)c1cccc(C(F)(F)F)c1)C(=O)OCC(=O)NC(=O)NCc1ccco1,u,11µM*,-9%,-11%,-15%
CCOc1ccccc1NC(=O)c1ccoc1C,10%,6.3µM*,12%,1%,-6%
COc1ccc2nc(C)cc(N/N=C/c3cccc(OC)c3O)c2c1,u,u,u,u,1µM*
Cn1c2c(c(=O)n(C)c1=O)C(C(F)(F)F)(C(F)(F)F)N=C(c1ccccc1Cl)N2,u,9%,5%,x,x
O=S(=O)(Nc1cccc2ccccc12)c1ccccc1,-2%,-3%,7%,-7%,u
O=C(CN1CCCC1)N1c2ccccc2Sc2ccc(Cl)cc21,x,4%,x,x,x
CCc1cccc(NC(=O)CCN2C(=O)c3ccccc3Sc3ncccc32)c1,x,x,4%[46.1 µM],-6%,-6%
CCOC(=O)c1sc2nc(CC(=O)OC)nc(NCCN(CC)CC)c2c1C,u,11µM*,-15%,-26%,-19%
Brc1csc(/C=N/Nc2nc3ccccc3s2)c1,u,u,u,-27%,-1%
CCC(CC)C(=O)Nc1ccc2nc(SCC(=O)N3CCc4ccccc43)sc2c1,u,x,-13%[46.1 µM],-6%,i
Cc1ccc(S(=O)(=O)N2CCCc3cc(NC(=O)c4ccc(C(C)(C)C)cc4)ccc32)cc1,x,x,4%[46.1 µM],-6%,-15%
Oc1c(N=Nc2ccc(F)cc2)ccc2ccccc12,u,0%,u,8%,u
CC(NC(=S)Nc1ccc(OC(F)F)c(Cl)c1)C(C)(C)C (stereo unspecified),u,11µM*,u,u,-24%
CCCn1nc(NC(=O)c2ccco2)c2cc3cc(C)ccc3nc21,x,13µM*,x,x,x
CCCCCCCCCC(=O)N/N=C/c1ccc(C)s1,u,4%,9.2µM*,x,x
COc1ccccc1N1CCN(C(=S)Nc2ccc3nc(N4CCOCC4)cc(C)c3c2)CC1,u,3.5µM*,u,-18%,-19%
CCN(CC)C(=O)Cn1c(SCC(=O)Nc2ccc(C)c(C)c2)nc2ccccc21,x,x,u,-8%,-19%
CCCCCCOc1ccc(C(=O)O)cc1,x,15%,x,x,x
CCCC/C(C)=C/[C@@H](NP(=O)(c1ccccc1)c1ccccc1)c1ccccc1,u,2.8µM*,u,u,-11%
COc1ccc(NCc2nnc(SCc3ccc(Cl)cc3)n2-c2ccccc2)cc1,u,8.9µM*,u,-16%,i
Cc1ccc(NC(=O)CN2C(=O)c3ccccc3Sc3ccc(C(=O)N4CCOCC4)cc32)cc1F,x,x,12%[46.1 µM],-9%,-2%
O=S(=O)(c1ccc(Oc2ncnc3scc(-c4ccccc4)c23)cc1)N1CCOCC1,u,10µM*,u,-8%,i
CCCNC(=O)c1cc(S(=O)(=O)N2CCc3ccccc32)cn1C,x,8.9µM*,x,-24%,-4%
NS(=O)(=O)c1ccc(CCNCc2cc(Cl)ccc2OCc2ccccc2)cc1,u,22µM*,-21%[46.1 µM],-19%,-27%
CC(C)C[C@@H](CN1CCCC1CN1C(=S)NC[C@@H]1Cc1ccc(O)cc1)N1C[C@H](Cc2ccc(O)cc2)N(CCc2ccccc2)C1=S (stereo partly specified),x,-52%,x,10µM*,-3%
Oc1ccccc1-c1n[nH]c(-c2ccccc2O)n1,u,u,u,4µM*,2.8µM*
